# Assay outcomes from PubChem.
# Abeta yeast res: compounds reversing amyloid beta toxicity in yeast; Potency, µM (highest dose often 46.1 µM), actives largely listed as activators; 0.063% of 410,000 active; AID 1347071; yeast expressing A-beta42, growth rescue, OD600, 48 h; response scale: 0% DMSO, 100% iron-clioquinol control; note: nearly all actives have a fitted effect of over 55% in size
#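 Growth rescue measured by 600 nm absorbance after 48 h yeast culture at 30 C with compound. Values normalized between DMSO and an equimolar ferric chloride plus clioquinol control.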
# FUS yeast rescue: suppressors of FUS proteinopathy in yeast; S. cerevisiae FUS-expressing, growth rescue, OD600, 24 h; Potency, µM (titrated, usually from 76.6 µM), usual class: activators; 0.24% of 390,000 active; note: nearly all actives have a fitted effect of over 55% in size
#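 Absorbance at 600 nm, taken 24hr after compound addition, measured rescue of FUS-yeast growth at 30C. Induction used 2% galactose with seeding at OD 0.005. Controls: CP55940 from 92uM final, DMSO only.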
# aSyn yeast inh: inhibitors of alpha-synuclein toxicity in yeast. Potency, µM (titrated, usually from 46.1 µM), usual class: activators. 0.14% of 370,000 active. Yeast expressing alpha-synuclein, growth rescue, BacTiter-Glo, 24 h; note: nearly all actives have a fitted effect of over 65% in size
#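 Screening used galactose-induced yeast with toxic alpha-synuclein levels, exposed to compound for 24 hr at 30 deg C. Cell growth, read with BacTiter-Glo luminescence, gave the measured signal.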
# TDP-43 yeast inh: inhibitors of TDP-43 toxicity in yeast. 1.8% of 410,000 active. AID 652104. Potency, µM (highest dose often 46.1 µM), most hits filed as activators. TDP-43 expressing yeast growth rescue, BacTiter-Glo, 24 h; note: nearly all actives have a fitted effect of over 50% in size
#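 Yeast cells expressing TDP-43 under galactose induction are exposed to compounds for 24 hr at 30 deg C. BacTiter-Glo luminescence measures growth, so protective compounds score as activators.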
# Numbers stand for hits; 0 = inactive; ? = inconclusive; - = not tested or not shown; [ ] = remark or other dose. Most compounds without a hit are left out; they make up all but 2.1% or so of the library. Calls come from the whole dose curve; as a rule, active = well fitted curve in the direction sought with a large enough effect; inconclusive = small, poorly fitted or top-dose-only effect, or another doubt; inactive = no such curve, though single readings can be large; an effect the other way counts as inactive or inconclusive.
SMILES,Abeta yeast res,FUS yeast rescue,aSyn yeast inh,TDP-43 yeast inh
CC1(C(=O)N2CCN(c3ccc([N+](=O)[O-])cc3)CC2)CC1(Cl)Cl (stereo not given),0,0,0,11µM
CCCNC(=O)c1ccc2c(c1)N=C(C)c1c(C)ccc(C)c1S2,0,0,0,?
O=C(c1ccc2c(=O)n3c(nc2c1)CCCCC3)N1CCN(c2cccc(Cl)c2)CC1,0,?,0,35.5µM
CCN(C(=O)CSc1nnc(-c2cccnc2)n1Cc1ccco1)c1ccccc1,-,0,-,-
CCOC(=O)c1ccccc1NS(=O)(=O)c1c(-c2ccc(C)cc2)csc1C(=O)OC,0,?,-,0
O=C(c1cc([N+](=O)[O-])ccc1Cl)N1CCN(c2ccccc2)CC1,0,0,0,7.9µM
Cc1cccc(-n2c(C)nnc2SCC(=O)NC(C)c2ccco2)c1 (stereo not given),-,-,0,-
CCN(CC)c1ccc(C=Nn2c(C)nnc2C)cc1,-,0,-,-
CC(=O)OC12CCCN(C1)/C(=C/c1ccc(Cl)cc1)C2 (stereo not given),-,0,-,-
Cc1nc(-c2nc(-c3c(C(=O)NN)noc3C)cs2)cs1,0,0,0,0[0.397 µM]
CCOc1ccccc1NC(=S)NC(=O)c1ccco1,?,0,0,14.1µM
CCn1cc(C(=O)NCc2ccco2)c(=O)c2cc(S(=O)(=O)N3CCc4ccccc4C3)ccc21,0,6.31µM,0,0
O=C(Nc1nnc(SCc2ccc(F)cc2)s1)c1ccccn1,0,0,4.47µM,0
COc1cccc2c1C(=O)c1c(O)c3c(c(O)c1C2=O)C[C@@](O)(C(=O)CO)C[C@@H]3O[C@H]1C[C@H](N)[C@H](O)[C@H](C)O1,0,0,4.5µM,?
CC(C)(C)C(=O)Nc1nnc(SCc2cccc(F)c2)s1,?,0,0,?
O=C1c2[nH]nc(-c3ccccc3O)c2C(c2cccc(Cl)c2)N1Cc1ccco1 (stereo not given),0,?,0,?
Cc1ccc(N2CCN(C(=O)c3ccc4c(Cl)c5c(nc4c3)CCCC5)CC2)c(C)c1,0,0,-,0
CCOc1cc(C=NN=C2c3ccccc3-c3ccccc32)ccc1O,0,-,0,14.1µM
O=C(CSc1nnc(-c2ccncc2)n1-c1ccccc1)Nc1ccc2c(c1)OCCO2,-,0,-,-
COc1ccccc1CNC(=O)C(=O)NCC(c1cccs1)S(=O)(=O)c1ccccc1 (stereo not given),0,0,-,0
O=c1c2ccccc2ncn1Cc1cccc2ccccc12,0,0,0,11µM
CCOC(=O)[C@@H]1[C@H]2COc3cc(OC)ccc3[C@@H]2N2C(=O)N(c3ccc(Cl)cc3)C(=O)[C@]12C,0,28.2µM,0,0
CC(=O)c1c(O)c2ccccc2n(C)c1=O,0,0,0,0
O=C(NNC(=O)C(Cl)Cl)c1cnn(-c2ccccc2)c1C(F)(F)F,0,0,16µM,0
O=C(CSc1nnc(-c2cccnc2)n1C1CCCCC1)N1CCCC1,-,0,-,-
SMILES,Abeta yeast res,FUS yeast rescue,aSyn yeast inh,TDP-43 yeast inh
CCCCCCC(=O)OCC(=O)c1ccc2c(c1)NC(=O)CO2,0,0,0,16µM
Cc1ccc(/C=C/C(=O)OCn2nnc3ccccc3c2=O)o1,0,0,?,18µM
COCCNc1nc(C)cc(-c2cc(-c3ccc(Cl)cc3)on2)n1,0,0,0,?
CCC(C)(C)NC(=O)C1CCN(S(=O)(=O)c2c(C)noc2/C=C/c2ccc(C)cc2)CC1,0,0,-,0
Cc1ccc2c(c1)N(C(=O)NCc1ccccc1)CCO2,0,0,-,18µM
O/N=C/c1ccnc(SCc2ccc(Cl)cc2)n1,0,0,0,10µM
CCCCn1c(CCC(=O)O)ccc1-c1cccs1,0,0,0,17.8µM
O=C(CSc1nnc(-c2ccncc2)n1-c1ccc(Cl)cc1)c1ccc(Cl)c(Cl)c1,-,0,-,-
CCOc1ccc(CNC(=O)c2ccc3c(Cl)c4c(nc3c2)CCCC4)cc1,0,0,-,11µM
O=C1NCCc2onc(-c3ccc(Br)cc3)c21,0,0,0,35µM
COc1cc(NC(=O)C2CCN(C(=O)c3sc4nc[nH]c(=O)c4c3C)CC2)cc(OC)c1OC,0,0,-,0
O=C1NC2(CCc3ccccc3C2)C(=O)N1CCOc1cccc(Cl)c1 (stereo not given),?,0,0,20µM
Cc1cccc(CSCCNC(=S)Nc2ccccc2)c1,0,-,0,16µM
CCOC(=O)/C(C#N)=C1/SC(CC)C(=O)N1c1ccc(Br)cc1 (stereo not given),0,?,0,0
CN(C)c1ccc(/C=C/c2sc3ccccc3[n+]2Cc2ccccc2)cc1,-,-,0,-
